Experimental data from PubChem BioAssay (NCATS).
Inconclusive results are not listed. Calls of active or inactive are those of the source. Calls follow the shape of the dose curve; as a rule, active = well fitted inhibition curve with a large enough effect; inconclusive = small, poorly fitted or top-dose-only effect; inactive = flat fitted curve, though single readings scatter.

What follows are compounds tested on HACAT (assay: qHTS assay to identify novel small-molecules to repurpose for Merkel cell carcinoma treatment (AID 1296009; also: nearly all actives have a fitted effect of over 60% in size)). Settings: MCC and control cell lines, CellTiter-Glo viability, 72 h; at 44.8 µM (top of the series) unless noted.
Procedure, shortened: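 Cells exposed to NPC (8-point) and MIPE (11-point) compound dilutions for 72 hr at 37 degree celsius; viability read by CellTiter-Glo luminescence, normalized to no-cell and DMSO in-plate controls.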

Row | Compound | outcome
1 | CC(=O)Nc1ccccc1 | inactive
2 | O=C(/C=C/c1ccccc1)OCc1ccccc1 | inactive
3 | c1ccc2[nH]ccc2c1 | inactive
4 | NC(N)=NS(=O)(=O)c1ccc(N)cc1 | inactive
5 | Cc1ccc(S(=O)(=O)NC(=O)NC2CCCCC2)cc1 | inactive
6 | C[C@H]1COc2c(C3(N)CC3)c(F)cc3c(=O)c(C(=O)O)cn1c23 | inactive
7 | Cc1c(NC(C)C)c(=O)n(-c2ccccc2)n1C | inactive
8 | CCCCCC(N)=O | inactive
9 | Cn1c(=O)c2c(ncn2CCO)n(C)c1=O | inactive
10 | CC(C)c1cc2c(cc1S(=O)(=O)O)[C@@]1(C)CCC[C@@](C)(C(=O)O)[C@@H]1CC2 | inactive
11 | O=C(NCCCN1CCOCC1)c1ccc(Cl)cc1 | inactive
12 | COc1ccccc1OC(=O)Oc1ccccc1OC | inactive
13 | OCc1ccc(Cl)cc1Cl | inactive
14 | CC(=O)Nc1cccc(O)c1 | inactive
15 | FC(F)(F)C(Cl)Br (stereo not drawn) | inactive
16 | Cc1c(N(C)C)c(=O)n(-c2ccccc2)n1C | inactive
17 | COC(=O)c1cccnc1 | inactive
18 | CCN(CC)CC1CCCCN1CC(=O)N1c2ccccc2C(=O)Nc2cccnc21 (stereo not drawn) | inactive
19 | Cc1cccc(Nc2ccccc2C(=O)O)c1C | inactive

Row | Compound | outcome
20 | COc1ccccc1Oc1c(NS(=O)(=O)c2ccc(C(C)(C)C)cc2)nc(-c2ncccn2)nc1OCCO | inactive
21 | CCc1nnc(NS(=O)(=O)c2ccc(N)cc2)s1 | inactive
22 | Cc1c(C(=O)NCCO)[n+](=O)c2ccccc2n1[O-] | inactive
23 | O=C1c2cccc(O)c2C(=O)c2c(O)cccc21 | inactive
24 | CCCCCCCC(=O)OCC(COC(=O)CCCCCCC)OC(=O)CCCCCCC | inactive
25 | O=C1C(c2[nH]c3ccccc3c2O)=Nc2ccccc21 | inactive
26 | NNC(=O)CP(=O)(c1ccccc1)c1ccccc1 | inactive
27 | Nc1ncnc2c1ncn2[C@@H]1O[C@H](COP(=O)(O)O)[C@@H](O)[C@H]1O | inactive
28 | CC1CCc2cc(F)cc3c(=O)c(C(=O)O)cn1c23 (stereo not drawn) | inactive
29 | O=C(O)c1cc(=O)c2ccccc2o1 | inactive
30 | C=CCSCC1Nc2cc(Cl)c(S(N)(=O)=O)cc2S(=O)(=O)N1 (stereo not drawn) | inactive
31 | O=C(O)Cc1ccc(CCNS(=O)(=O)c2ccc(Cl)cc2)cc1 | inactive
32 | CC[N+](CC)(CC(=O)Nc1c(C)cccc1C)Cc1ccccc1 | inactive
33 | O=c1[nH]c(=O)c2ccccc2o1 | inactive
34 | O=C(O)c1ccccc1OP(=O)(O)O | inactive
35 | O=S1(=O)OC(c2ccc(O)cc2)(c2ccc(O)cc2)c2ccccc21 | inactive
36 | COc1ccc(C(=O)N2CCN(CC(=O)N3CCOCC3)CC2)cc1 | inactive
37 | OCC(O)CS (stereo not drawn) | inactive
38 | CN1CCN(C(=O)C2CCCCC2)CC1 | inactive
